This passage reports Potency results from PubChem BioAssay (Tox21).

Results filed as inconclusive are left out. Activity calls are given as the source filed them. Unless noted, calls come from the whole dose curve; as a rule, active = well fitted curve in the direction sought with a large enough effect in the repeat runs; inconclusive = weak or mixed curves; inactive = no such curve, though single readings can be large; an effect the other way counts as inactive or inconclusive.

A short description of assay [1]: qHTS assay for small molecule agonists of the p53 signaling pathway (AID 651631; calls by dose curve; note: nearly all actives have a fitted effect of over 15% in size; note: potency is the fitted concentration of half-maximal effect). Summed up: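 Beta-lactamase reporter activity under p53 response elements was quantified in HCT-116 cells by FRET fluorescence, following 16 h incubation with test compounds at 37 °C and 2 h substrate development at room temperature.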
Assay [2] in a line: qHTS assay for small molecules that induce genotoxicity in human embryonic kidney cells expressing luciferase-tagged ATAD5 (AID 651632). Note: nearly all actives have a fitted effect of over 15% in size. Note: potency is the fitted concentration of half-maximal effect. Summed up: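 Luminescence read-out: after 16 hr compound exposure at 37C, ATAD5-luciferase HEK293T cells received Amplite, 30 min RT, then CCD imaging. A rise in signal marks genotoxic stress.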
Assay [3] is described as follows: qHTS assay for small molecules that induce genotoxicity in human embryonic kidney cells expressing luciferase-tagged ATAD5 - cell viability (AID 651634; calls by dose curve; note: nearly all actives have a fitted effect of over 25% in size). Put shortly:
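HEK293T ATAD5-luc cells, 2,000/well; compound 15.5 hr, 37C/5% CO2; CellTiter-Fluor 30 min, 37C; fluorescence read.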
For orientation: Quantitative high-throughput screening tests each substance at several concentrations.

The nature of assay [4]: qHTS assay for small molecule disruptors of the mitochondrial membrane potential (AID 720635). Note: potency is the fitted concentration of half-maximal effect. Summed up:
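HepG2 cells (2,000/well) attached overnight at 37C, then took compound for 1 hr at 37C, 5% CO2. Mito-MPS dye was added for 30 min; fluorescence was read at 490/535 nm (monomers) and 540/590 nm (aggregates).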

The nature of assay [5]: qHTS assay to test for compound auto fluorescence at 590 nm (red) in HepG2 cells (AID 720674). Summed up: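 Compound auto-fluorescence is scored relative to Rose Bengal sodium, measured at 540/590 nm in live HepG2 cultures after 1 hr compound contact (37 C, 5% CO2).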
A short description of assay [6]: qHTS assay to test for compound auto fluorescence at 535 nm (green) in HepG2 cells (AID 720675).
Assay [7] is described as follows: qHTS assay to test for compound auto fluorescence at 460 nm (blue) in HEK293 cells (AID 720678). Summed up:
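Blue read-out at excitation 405 nm and emission 460 nm follows overnight compound exposure of HEK293 cells at 37C in 5% CO2. Activity is given as auto fluorescence equivalency to triamterene.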

Assay [8] in a line: qHTS assay to test for compound auto fluorescence at 590 nm (red) in HEK293 cells (AID 720679). Put shortly:
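Red channel, Ex/Em 540/590nm; signal expressed as equivalency to Rose Bengal sodium. HEK293, 2,000 cells/well, 10% dialyzed FBS; 23 nL compound pinned after 4-5 hr attachment; overnight 37C/5% CO2 before reading.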

Assay [9] can be described thus: qHTS assay for small molecule agonists of the p53 signaling pathway - cell viability (AID 651633; calls by dose curve; note: nearly all actives have a fitted effect of over 30% in size; note: potency is the fitted concentration of half-maximal effect). Put shortly:
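p53RE-bla cells, seeded at 4,000 per well and rested 5 h at 37 C/5% CO2, received compounds in DMSO for 16 h at 37 C. CellTiter-Glo was then added, and luminescence was read after 30 min at room temperature to gauge cytotoxicity.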

Assay [10] can be described thus: qHTS assay for small molecule disruptors of the mitochondrial membrane potential - cell viability (AID 720634; calls by dose curve;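 note: human HepG2 liver cancer cells; series mostly up to about 83 µM; nearly all actives have a fitted effect of over 20% in size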). Put shortly: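 Luminescence from CellTiter-Glo (ATP content) gave viability in HepG2 cells, read in the same wells as the MMP dye assay after 1 hr compound exposure at 37 C.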

Consider `CCC(=O)O[C@H]1CC[C@H]2[C@@H]3CCc4cc(O)ccc4[C@H]3CC[C@]12C`, for which the Potency is 33.5 µM (active) in assay [1] and 11.9 µM (active) in [4]. Besides, the Potency result in assay [2], in assay [3], in assay [5], in assay [6], in assay [7] and in assay [8] was “inactive” each time.
Consider `CCCCCCCCCCCCOCCCN`, for which the Potency entry in assay [1], in [9], in assay [3], in [10], in assay [4] and in [5] was “inactive” in each case. In addition, the Potency result in [6], in [7] and in assay [8] was “inactive” throughout.
For `CN1c2c(nc(N)[nH]c2=O)NCC1CNc1ccc(C(=O)NC(CCC(=O)O)C(=O)O)cc1` (stereo unspecified), the Potency entry in assay [1], in assay [2], in assay [9], in [3], in [10] and in assay [6] was “inactive” throughout. In addition, the Potency entry in [7] and in [8] was “inactive” in each case.
With `CC(=O)N(CC(C)C(=O)O)c1c(I)cc(I)c(N)c1I` (stereo unspecified), the Potency entry in [1], in assay [2], in assay [9], in [3], in [10] and in [6] was “inactive” throughout. In addition, the Potency entry in [7] and in [8] was “inactive” each time.
For `CC1(S(=O)(=O)O)CC(=O)c2ccccc2C1=O` (stereo unspecified), the figures for the Potency in [1] and in [9] were 21.1 µM (active) and 26.6 µM (active), respectively. The Potency result in assay [2], in assay [10], in assay [5], in assay [6] and in assay [8] was “inactive” each time.
As for `CCCOc1ccc2nc(NC(=O)OC)sc2c1`, the Potency in assay [1] is 1.5 µM (active); in assay [2], 1.88 µM (active); in assay [4], 7.5 µM (active). For the same compound, the Potency entry in assay [9], in assay [10], in assay [5], in assay [6], in [7] and in assay [8] was “inactive” each time.
With `CC(O)[C@@H]1NC(=O)[C@H](CCCCN)NC(=O)[C@@H](Cc2c[nH]c3ccccc23)NC(=O)[C@H](Cc2ccccc2)NC(=O)[C@@H](NC(=O)[C@H](N)Cc2ccccc2)CSSC[C@@H](C(=O)N[C@H](CO)[C@@H](C)O)NC1=O` (stereo partly specified), the Potency result in assay [1], in assay [2], in assay [9], in assay [3], in assay [10] and in assay [6] was “inactive” each time. Moreover, the Potency result in assay [7] and in [8] was “inactive” in each case.
Take `CO[C@@]1(NC(=O)C2SC(=C(C(N)=O)C(=O)O)S2)C(=O)N2C(C(=O)O)=C(CSc3nnnn3C)CS[C@@H]21` (stereo partly specified): the Potency entry in assay [1], in assay [2], in assay [9], in assay [3], in assay [10] and in assay [6] was “inactive” throughout. Besides, the Potency result in assay [7] and in assay [8] was “inactive” in each case.
Turning to `CC(C(=O)O)c1ccc(N2Cc3ccccc3C2=O)cc1` (stereo unspecified), the Potency entry in assay [1], in assay [9], in assay [3], in [5], in assay [6] and in [7] was “inactive” throughout. Moreover, in assay [8], the Potency result is “inactive”. In addition, in [2], the Potency is 0.596 µM (active).
In the case of `O=C1C(=O)c2ncccc2-c2cccnc21`, the Potency in [1] was 1.68 µM (active); in [4] it was 26.6 µM (active). In addition, the Potency result in assay [2], in assay [3], in assay [10], in assay [5], in [6] and in assay [8] was “inactive” each time.
On to `CC[C@@]1(O)C(=O)OCc2c1cc1n(c2=O)Cc2cc3c([N+](=O)[O-])cccc3nc2-1`, for which the Potency in assay [1] and in assay [9] was 0.473 µM (active) throughout. Besides, the Potency result in assay [2], in [10], in assay [5], in assay [6], in [7] and in assay [8] was “inactive” in each case.
As to `CCCCCCCCCCCCCC[n+]1ccc(C)cc1`, the Potency in assay [1] was 23.7 µM (active); in assay [4] it was 13.3 µM (active). The Potency entry in assay [2], in assay [5], in assay [6], in [7] and in assay [8] was “inactive” throughout.
In the case of `COc1cc([C@@H]2c3cc4c(cc3C(O[C@@H]3O[C@@H]5COC(c6cccs6)O[C@H]5[C@H](O)[C@H]3O)C3COC(=O)[C@@H]32)OCO4)cc(OC)c1O` (stereo partly specified), in [1], the Potency is 0.376 µM (active). Also, the Potency result in assay [2], in assay [3], in assay [10], in assay [5], in assay [6] and in assay [7] was “inactive” in each case. Also, the Potency entry in [8] was “inactive”.
For the compound `C=CCNC1=C2C[C@@H](C)C[C@H](OC)[C@H](O)[C@@H](C)/C=C(\C)[C@H](OC(N)=O)[C@@H](OC)/C=C\C=C(/C)C(=O)NC(=CC1=O)C2=O`, the Potency in [1] was 0.168 µM (active). The Potency result in assay [2], in assay [9], in assay [10], in assay [5], in assay [6] and in assay [7] was “inactive” in each case. Also, in assay [8], the Potency result is “inactive”.
With `OCCO[C@@H]1[C@@H](O)[C@H](O)[C@@H](CO)O[C@@H]1O`, the Potency result in [1], in assay [9], in [3], in assay [10], in [4] and in assay [5] was “inactive” throughout. For the same compound, the Potency result in [6], in assay [7] and in assay [8] was “inactive” throughout.
As for `O=C(O)c1cc2ccccc2c(Cc2c(O)c(C(=O)O)cc3ccccc23)c1O`, the Potency result in [1], in assay [2], in assay [3], in [10], in [5] and in [6] was “inactive” throughout. The Potency entry in assay [7] and in assay [8] was “inactive” each time.
With `COc1cc(C)c(/C=C/C(C)=C/C=C/C(C)=C/C(=O)O)c(C)c1C`, the Potency in assay [1] was 29.8 µM (active). Also, the Potency result in assay [2], in assay [3], in assay [10], in [4], in assay [5] and in assay [6] was “inactive” each time. The Potency entry in assay [7] and in [8] was “inactive” throughout.
Consider `Cc1ncc(COP(=O)(O)O)c(CN)c1O`, for which the Potency entry in [1], in assay [2], in assay [9], in assay [3], in assay [5] and in assay [6] was “inactive” each time. Further, the Potency result in assay [7] and in [8] was “inactive” each time.
